dFosB act: mouse delta FosB homodimer activation; P13346; purified delta FosB, TAMRA-CDK5 oligo fluorescence polarization; percent of positive-control signal above neutral wells; activation, % at 25 µM; 340,000 compounds, 0.99% hits; AID 493131;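 active means mean activation above about 17%, with every replicate also reaching it, limit read from the data, passing the limit was not always enough; inconclusive means only one of the two conditions met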
Target sequence (P13346 whole entry, looked up): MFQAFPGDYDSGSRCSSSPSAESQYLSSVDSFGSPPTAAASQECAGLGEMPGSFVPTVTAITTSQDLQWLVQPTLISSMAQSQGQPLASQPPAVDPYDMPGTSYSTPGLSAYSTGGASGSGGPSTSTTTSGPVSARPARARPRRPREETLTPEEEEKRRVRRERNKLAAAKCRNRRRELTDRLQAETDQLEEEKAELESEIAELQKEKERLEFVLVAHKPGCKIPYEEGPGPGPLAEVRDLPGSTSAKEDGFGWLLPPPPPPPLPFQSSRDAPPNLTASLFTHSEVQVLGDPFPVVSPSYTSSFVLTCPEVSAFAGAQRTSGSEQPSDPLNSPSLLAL
DYRK1A inh: blocks rat Dyrk1A kinase activity; Q63470; ADP-Glo luminescence, NFATc1 peptide; inhibition, % at 12.5 µM; 310,000 compounds, 0.43% hits; AID 504441; in the data active means inhibition above about 50%;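 further: plate controls were vehicle with enzyme for no effect and no enzyme for full effect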
B2AR ag: human beta-2 adrenergic receptor agonism by FAP; P07550; Am2.2-beta2AR cells, FAP receptor internalization, flow cytometry; response, % (no concentration beside the values); 340,000 compounds, 0.43% hits;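 active means response above a set limit, near 3 SD of response in nonfluorescent compounds, cut at about 42% in these data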
A1 inh: inhibitors of the anti-apoptotic protein A1, read as caspase activation | MEF A1-2A-BIM cells, Caspase-Glo 3/7 luminescence, 3 h; percent of clofoctol response, vehicle zero | caspase activation, % (no concentration beside the values) | 330,000 compounds, 0.066% hits | AID 2462;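 active means over half of replicate activation scores above 10%, or exactly half above 10 with the replicate mean above 10; inconclusive means replicate mean below 10 yet half the replicates above 10; inactive means over half of replicates below 10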
B2AR ag CP1: human beta-2 adrenergic receptor agonism, cherry pick | percent response (surface receptor), % at 10 µM | Am2.2-beta2AR cells, FAP surface receptor, flow cytometry; stronger effect = lower value | 1,100 compounds, 25% hits | shares compounds with B2AR ag;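 active means surface receptor percent response at or below 58%, roughly 3 SD from nonfluorescent compounds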
B2AR FAP counter: fluorescence artifact in beta-2AR agonist FAP counterscreen; AID 588765; calls only at 10 µM; 1,100 tested, under 10 active; shares compounds with B2AR ag; Am2.2 cells, FAP fluorogen flow cytometry; stronger effect = lower value;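 active means percent response below a set limit in fluorescence channel 1 and below 50% in channel 8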
Numbers without * were called inactive; i = inactive; ? = inconclusive; nt = not tested or not shown. A selection: hits, their analogues and other compounds. The true share with any hit is near 1.6%.

SMILES	dFosB act	DYRK1A inh	B2AR ag	A1 inh	B2AR ag CP1	B2AR FAP counter
CCn1c2ccccc2c2cc(Nc3cc(C)nc4ncnn34)ccc21	-14.2	7.5	42.0*	?	58.5	i
Cc1c(Cl)cccc1NC(=O)NCc1ccccn1	-9.3	-0.5	0.6	0.3	nt	nt
Cc1ccc(-c2nnc(NC3CCCCC3)c3ccccc23)cc1S(=O)(=O)N1CCN(C)CC1	-7.6	-0.7	-4.4	0.1	nt	nt
c1ccc(Nc2nc(Nc3ccccc3)nc(N3CCNCC3)n2)cc1	-6.7	-1.5	10.3	0.5	nt	nt
O=C(Cn1nnc(-c2ccccc2)n1)Nc1ccccc1N1CCOCC1	-4.4	2.4	-19.1	0.7	43.3*	i
COc1ccc(Nc2cc(C(=O)NCCCN3CCN(C)CC3)c3ccccc3n2)cc1	-13.4	-2.1	47.3*	0.1	85.8	i
O=C(CNc1ccccc1F)Nc1cccc(S(=O)(=O)N2CCCCC2)c1	-2.3	12.4	10.2	nt	nt	nt
CC(C)NC(=O)N(C)C[C@H]1Oc2ccc(NC(=O)c3ccncc3)cc2C(=O)N([C@H](C)CO)C[C@@H]1C	-3.9	8.7	5.3	-2.9	nt	nt
CCCc1cc(=O)n2c(nc3ccccc32)[nH]1	-12.3	0.8	67.8*	0.3	94.7	i
O=C(Nc1ncc2c(n1)CC(c1cccc(Cl)c1)CC2=O)c1ccco1 (stereo not drawn)	-22.2	5.7	43.1*	0.5	75.4	i
O=C(NCC(=O)N(c1cccc(F)c1)C(C(=O)NC1CCCC1)c1ccncc1)c1cccs1 (stereo not drawn)	8.0	-6.9	-4.7	-0.8	nt	nt
CC(NC(=O)CN1C(=O)NC2(CCc3ccccc32)C1=O)c1ccc2c(c1)OCCO2 (stereo not drawn)	-1.1	nt	0.4	nt	nt	nt
Cc1ccc(C(=O)NCCNC(=O)c2ccc(F)cc2)cn1	5.1	-1.7	2.2	0.5	nt	nt
O=C(Nc1nc(-c2ccco2)cs1)c1ccccc1	0.2	3.0	43.5*	-0.3	119.3	i
CC(NCCc1ccc(O)cc1)C(O)c1ccc(O)cc1 (stereo not drawn)	-6.5	-8.9	-5.3	-0.3	90.7	i
COc1ccc2c(Cl)c(C(=O)NN)sc2c1	-2.6	26.2	0.8	-0.8	nt	nt
COc1ccc(C2/C=C\CN(C(=O)c3ccccc3)CC(=O)N2Cc2cccc(F)c2)cc1 (stereo not drawn)	-5.9	2.0	3.9	nt	100.8	i
CN(C)c1nc(SCc2ccccc2Cl)nc2c1CCCC2	0.9	5.1	43.2*	2.0	130.8	i
Cc1ccc2c(c1)C1CN(C)CCC1N2C(=O)c1ccccc1NS(=O)(=O)c1cccc(C(F)(F)F)c1 (stereo not drawn)	2.0	-5.4	67.0*	0.0	103.7	i
Cc1cccc(S(=O)(=O)Nc2ccc(-c3cn4ccccc4n3)cc2)c1	-2.9	-2.0	78.9*	0.3	131.1	i
CC(=O)Nc1nnc(S(=O)(=O)N2CCN(c3ccc([N+](=O)[O-])cc3Cl)CC2)s1	-1.9	3.1	-5.8	1.3	nt	nt
COc1cc(OC)c(N(C)S(=O)(=O)c2cccc(C(=O)NC3=NCCS3)c2)cc1Cl	-0.3	12.9	-5.7	-1.6	nt	nt
Cc1ccc2c(C)c(C(=O)NCc3ccc(S(N)(=O)=O)cc3)oc2c1C	14.1	-5.1	5.4	0.0	nt	nt
O=C1C2CCCN2C(c2ccc(F)cc2)N1c1ccc(Cl)cc1 (stereo not drawn)	3.3	8.3	-6.5	0.0	nt	nt
CCOc1ccc2noc3c2c1C(=O)c1ccccc1-3	-21.1	0.7	-302.2	-0.2	nt	nt
SMILES	dFosB act	DYRK1A inh	B2AR ag	A1 inh	B2AR ag CP1	B2AR FAP counter
COc1ccc(C(=O)Nc2nc3cc4c(cc3s2)OCCO4)c(OC)c1	-2.7	nt	54.1*	-1.1	101.0	i
O=C(Nc1cccc(-c2nc3cccnc3s2)c1)C1c2ccccc2Oc2ccccc21	?	1.8	73.9*	nt	44.4*	i
C=CCn1c(CCNC(=O)c2cccs2)nnc1SCC(=O)c1ccc(Br)cc1	-6.7	1.6	98.1*	0.1	18.6*	i
COc1ccccc1Cn1c(/C=C/c2ccccc2)nc2ccccc21	-1.0	2.6	-19.8	-0.6	nt	nt
C(=C\c1nnc2c3ccccc3ncn12)/c1ccccc1	-40.2	8.5	-7.2	-5.5	nt	nt
O=C(Nc1cnn(Cc2c(Cl)cccc2Cl)c1)C(c1ccccc1)c1ccccc1	-10.0	4.5	43.4*	0.9	93.3	i
CCn1c(SCC(=O)NCc2ccccc2)nc2ccccc2c1=O	-5.5	3.4	-7.8	0.1	nt	nt
C[C@@H]1CN([C@H](C)CO)C(=O)c2cc(NC(=O)c3ccncc3)ccc2O[C@@H]1CN(C)C(=O)Nc1ccccc1	-1.8	7.7	-4.5	-0.4	nt	nt

Screens: PubChem BioAssay, several laboratories
